In PubChem BioAssay (NCATS):
Results filed as inconclusive are left out. Active and inactive are the calls of the source. The call rests on the fitted dose curve; in most records, active means well fitted curve in the direction sought with a large enough effect; inconclusive means small, poorly fitted or top-dose-only effect, or another doubt; inactive means no such curve, though single readings can be large; an effect the other way counts as inactive or inconclusive.

Legend:
[1] = Cell Viability - LYMP2-001 (AID 921); details: LYMP2-001 lymphoblastoid cell viability; series mostly up to 92.2 µM; further: nearly all actives have a fitted effect of over 70% in size
How it was run: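 CellTiter-Glo luminescence (intracellular ATP) after 24 hr compound exposure at 37 C, 2500 lymphoblastoid cells/well in complete medium. AC50 fitted with standard Hill equation; tetraoctylammonium bromide positive control.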

[2] = MultiTox-Fluor Cytotoxicity Assay - LYMP1-001 - Dead Cells (AID 946); details: LYMP1-001 lymphoblastoid cells, dead-cell protease fluorescence; series mostly up to 92.2 µM
How it was run: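 Cytotoxicity as increased dead-cell protease fluorescence (bis-AAF-R110, 485/520 nm), read 60 min after MultiTox-Fluor reagent. Human lymphoblastoid line exposed 16 h; Hill-fitted AC50, with DMSO as 0% and 15 uM tetraoctylammonium bromide as 100%.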

[3] = MultiTox-Fluor Cytotoxicity Assay - LYMP1-001 - Live Cells (AID 947); details: LYMP1-001 lymphoblastoid cells, live-cell protease fluorescence viability; series mostly up to 92.2 µM
[4] = Cell Viability - LYMP1-002 - Assay at 16 hr (AID 948); details: LYMP1-002 lymphoblastoid cell viability; series mostly up to 92.2 µM
How it was run: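 LYMP1-002 human lymphoblastoid cells, 2500/well; 5 hr 37 C; cpd 16 hr 37 C; CellTiter-Glo 30 min RT; luminescence (ATP). Concentration-response, Hill-fit AC50. Pos ctrl tetraoctylammonium bromide.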

[5] = MultiTox-Fluor Cytotoxicity Assay - LYMP1-002 - Live Cells (AID 955); details: LYMP1-002 lymphoblastoid live-cell protease fluorescence viability; series mostly up to 46.1 µM;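 further: cells exposed to compound for 16 hours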
How it was run: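 Read-out is live-cell protease activity (cell-permeant GF-AFC substrate, fluorescence Ex/Em=405/510), where a decrease indicates acute toxicity. Human lymphoblastoid cells were treated 16 hours at 37 C in a concentration series, and AC50 values came from standard Hill modelling.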

[6] = MultiTox-Fluor Cytotoxicity Assay - LYMP1-002 - Dead Cells (AID 960); details: LYMP1-002 lymphoblastoid cells, dead-cell protease fluorescence; series mostly up to 46.1 µM; further: nearly all actives have a fitted effect of over 60% in size
How it was run: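 LYMP1-002 cells 2500/well; 5 hr 37 C pre-incubation; compound 16 hr 37 C; MultiTox-Fluor reagent 60 min RT; dead-cell fluor Ex/Em 485/520. Norm. to DMSO (0%) vs 15 uM tetraoctylammonium bromide (100%); Hill AC50.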

[7] = MultiTox-Fluor Cytotoxicity Assay - LYMP1-003 - Dead Cells (AID 961); details: LYMP1-003 lymphoblastoid cells, dead-cell protease fluorescence; series mostly up to 92.2 µM; further: nearly all actives have a fitted effect of over 70% in size
How it was run: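 Dead-cell protease release, detected as bis-AAF-R110 fluorescence at 485/520 nm, was measured in LYMP1-003 cells after 16 h compound treatment at 37 C. AC50 values came from Hill-modeled qHTS curves normalized to DMSO (0%) and 15 uM tetraoctylammonium bromide (100%).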

[8] = MultiTox-Fluor Cytotoxicity Assay - LYMP1-003 - Live Cells (AID 962); details: LYMP1-003 lymphoblastoid cells, MultiTox-Fluor live-cell protease fluorescence; series mostly up to 92.2 µM;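 further: cells exposed to compound for 16 hours at 37 °C; cytotoxic hits lower the live-cell protease signal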
How it was run: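 qHTS, 1536-well; 2500 cells/well LYMP1-003; 5 hr 37 C settle; cpd 16 hr 37 C; MultiTox-Fluor reagent 60 min RT; live-cell protease fluor. 405/510; Hill-fit AC50; tetraoctylammonium bromide pos. ctrl.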

[9] = Cell Viability - LYMP1-003 - Assay at 24 hr (AID 963); details: LYMP1-003 lymphoblastoid cell viability; series mostly up to 92.2 µM
How it was run: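 Cells seeded at 2500/well, 5 hr at 37 C; compounds added; 24 hr at 37 C; CellTiter-Glo added, 30 min room temperature; luminescence read. Decrease in ATP taken as cytotoxicity, AC50 from Hill modelling.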

[10] = Cell Viability - LYMP1-003 - Assay at 40 hr (AID 964); details: LYMP1-003 lymphoblastoid viability; series mostly up to 92.2 µM; further: nearly all actives have a fitted effect of over 60% in size
How it was run: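 Cells were seeded at 2500 per well and incubated 5 hr at 37 C. Compounds were added across a concentration series and left 40 hr at 37 C. CellTiter-Glo was added for 30 min at room temperature before luminescence reading.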

[11] = Cell Viability - LYMP2-003 (AID 965); details: LYMP2-003 lymphoblastoid cell viability; series mostly up to 92.2 µM;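 further: cells exposed to compounds for 24 h before reading; nearly all actives have a fitted effect of over 50% in size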
How it was run: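 CellTiter-Glo luminescence (cellular ATP) after 24 h compound exposure at 37 C in complete medium; 2500 cells/well, 5 h settling beforehand. Concentration-response fitted to standard Hill equation for AC50. Tetraoctylammonium bromide served as positive control.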

[12] = Cell Viability - LYMP2-004 (AID 966); details: LYMP2-004 lymphoblastoid cell viability, qHTS; series mostly up to 92.2 µM; further: nearly all actives have a fitted effect of over 65% in size
How it was run: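 Cells seeded 2500/well, rested 5 hr at 37 C, dosed across a concentration series, incubated 24 hr at 37 C, then CellTiter-Glo added for 30 min at room temperature and luminescence read. Hill fitting gave AC50.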

[13] = Cell Viability - LYMP2-005 (AID 967); details: LYMP2-005 lymphoblastoid cell viability; series mostly up to 92.2 µM
How it was run: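 Steps: seed 2500 LYMP2-005 cells/well, incubate 5 h at 37 C, add compound, incubate 24 h at 37 C, add CellTiter-Glo, wait 30 min at RT, read luminescence. Concentration-response data fitted to Hill equation for AC50.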

[14] = Cell Viability - LYMP2-009 (AID 968); details: LYMP2-009 lymphoblastoid cell viability; series mostly up to 92.2 µM; further: nearly all actives have a fitted effect of over 55% in size
[15] = Cell Viability - LYMP2-011 (AID 969); details: LYMP2-011 lymphoblastoid cells viability; series mostly up to 92.2 µM; further: nearly all actives have a fitted effect of over 60% in size
How it was run: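 2500 cells/well, 5 hr 37 C; compound added, 24 hr 37 C; CellTiter-Glo 30 min RT; luminescence. qHTS concentration-response, Hill-equation AC50. Tetraoctylammonium bromide positive control.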

[16] = Cell Viability - LYMP2-013 (AID 970); details: LYMP2-013 lymphoblastoid cells viability; series mostly up to 92.2 µM; further: nearly all actives have a fitted effect of over 55% in size
How it was run: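 qHTS; 2500 lymphoblastoid cells/well; 5 hr 37 C settle; cpd 24 hr 37 C; CellTiter-Glo, 30 min RT; luminescence. AC50 = Hill fit.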

[17] = Cell Viability - LYMP2-015 (AID 971); details: LYMP2-015 lymphoblastoid cell viability; series mostly up to 92.2 µM; further: nearly all actives have a fitted effect of over 55% in size
How it was run: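 Luminescent ATP read-out (CellTiter-Glo) served as the viability measure after lymphoblastoid cells were exposed to compounds for 24 hours at 37 C. Concentration-response data were fitted with the Hill equation to give AC50.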

[18] = Cell Viability - LYMP2-017 (AID 972); details: LYMP2-017 lymphoblastoid cell viability; series mostly up to 92.2 µM; further: nearly all actives have a fitted effect of over 55% in size
How it was run: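 2500 cells/well, 5 h 37 C; cpd 24 h 37 C in complete medium; CellTiter-Glo, 30 min RT; luminescence (ATP). AC50 via Hill fit, qHTS.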

[19] = Cell Viability - LYMP2-021 (AID 974); details: LYMP2-021 lymphoblastoid cells viability; series mostly up to 92.2 µM
How it was run: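 Plate 2500 lymphoblastoid cells per well and incubate 5 hr at 37 C. Add compounds over a concentration range and incubate 24 hr at 37 C. Add CellTiter-Glo, wait 30 min at room temperature, read luminescence.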

[20] = Cell Viability - LYMP2-023 (AID 975); details: LYMP2-023 lymphoblastoid cell viability; series mostly up to 92.2 µM
How it was run: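 2500 cells/well, 5 hr 37 C; cpd 24 hr 37 C; CellTiter-Glo, 30 min RT; luminescence. qHTS conc-response, Hill fit -> AC50. Pos ctrl tetraoctylammonium bromide.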

Measured: Potency

C=CC(=C)CCC=C(C)C
inactive: all assays above
